This is a sample that favours compounds with a hit; in the whole collection about 32% have one here.
CYP2C19 activ = cytochrome P450 2C19 (human) activation | P33261 | recombinant CYP2C19, luciferin-H EGE luminescence; stronger effect = higher value; 0 = fully inhibited enzyme, 1 = untreated enzyme | activation factor at 5 µM | 96,000 tested, under 10 active | AID 1025;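 active means activation factor of at least 2 at 5 µM in the primary screen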;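 further: 0 = wells with 2.5 mM tranylcypromine and 1 = vehicle-only wells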
Target sequence (P33261 whole entry, looked up): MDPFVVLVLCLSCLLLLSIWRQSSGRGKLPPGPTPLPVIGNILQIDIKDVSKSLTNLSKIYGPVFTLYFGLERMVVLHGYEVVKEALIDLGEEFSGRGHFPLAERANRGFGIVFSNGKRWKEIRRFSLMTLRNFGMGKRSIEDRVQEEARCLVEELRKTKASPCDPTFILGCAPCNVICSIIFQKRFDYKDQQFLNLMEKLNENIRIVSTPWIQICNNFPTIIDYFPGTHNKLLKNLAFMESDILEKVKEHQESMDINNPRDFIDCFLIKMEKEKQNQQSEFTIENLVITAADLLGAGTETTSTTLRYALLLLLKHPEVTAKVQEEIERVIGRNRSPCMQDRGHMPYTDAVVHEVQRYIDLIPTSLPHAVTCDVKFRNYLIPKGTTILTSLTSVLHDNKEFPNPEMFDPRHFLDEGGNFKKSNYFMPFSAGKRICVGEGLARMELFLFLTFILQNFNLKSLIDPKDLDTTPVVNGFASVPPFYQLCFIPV
CYP2C9 act = activators of human CYP2C9; recombinant CYP2C9, luciferin-H conversion, luminescence; stronger effect = higher value; factor 1 = untreated enzyme, 0 = blocked; activation factor at 5 µM; actives 1.4% (n = 96,000); P11712;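 active means activation factor of 2 or more for CYP2C9 at a 5 µM dose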;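 further: 0 = sulfaphenazole-blocked wells and 1 = vehicle-only wells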
CYP2C19 inhib = inhibitors of human CYP2C19; CYP2C19 Supersomes, luciferin-H EGE luminescence, 30 min; inhibition, % at 5 µM; actives 21% (n = 96,000);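 active means CYP2C19 inhibition above a set limit at 5 µM in the primary screen, cut at about 50% in these data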;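 further: plate controls were negative control wells for no effect and 2.5 mM tranylcypromine positive control for full effect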
PostGolgi ctrl = inhibits growth of the yeast control strain. AID 738. actives 5% (n = 98,000). efflux-deficient yeast background strain, growth absorbance A615, 16 h. inhibition, % at 10 µM
CYP2C9 inhib = inhibitors of human CYP2C9 | CYP2C9 Supersomes, luciferin-H conversion, luminescence | inhibition, % at 5 µM | actives 20% (n = 96,000) | AID 777;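 active means blocking of liver enzyme CYP2C9 beyond about 50% at 5 µM, limit read from the data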
PostGolgi yeast = growth inhibition of a yeast mutant, post-Golgi transport screen | post-Golgi transport phenotypic cell assay | inhibition, % at 10 µM | AID 739 | actives 0.9% (n = 98,000);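 further: yeast cells grown in 1536-well plates; yeast grown about 18 h at 30C before absorbance read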
* = called active by the depositor; x = not tested or not shown. Unless noted, no stated cut-off is given here; in the data, active means inhibition above about 30%; inactive means the rest.

SMILES	CYP2C19 activ	CYP2C9 act	CYP2C19 inhib	PostGolgi ctrl	CYP2C9 inhib	PostGolgi yeast
Cc1cc(=O)n2[nH]c(COc3ccccc3)nc2n1	1	0.8	0.6	3.5	21.6	-1.3
CC(=O)c1cc(C#N)c(SCc2ccc(F)cc2)nc1C	0.9	0.7	9.2	9.6	30.3	13.8
Brc1ccc(Oc2nnnn2-c2ccccc2)cc1	0	0.2	100.3*	x	81.0*	9.0
O=C(Nc1ccccn1)C12CC3CC(CC(C3)C1)C2	0.7	0.1	25.6	-1.3	91.8*	4.8
O=C(COc1ccccc1F)Nc1nnc(-c2ccncc2)s1	0.1	0	93.3*	-0.3	95.3*	0.2
N#Cc1c(-c2ccc(Cl)cc2)ccn2nc(CCC(=O)O)nc12	0.9	0.9	13.3	1.9	12.4	1.9
O=C(Oc1ccc(-c2cnc3ccccc3n2)cc1)c1ccco1	0.7	0.9	33.1	-7.0	10.1	-4.7
CCOc1cc(C)c(Cl)cc1S(=O)(=O)N(CC)CC	0.5	2*	52.6*	3.2	-99.6	-17.7
Cc1ccc(S(=O)(=O)CCC(=O)N2CCc3ccccc32)cc1	1	2.2*	1.4	10.0	-116.3	-10.8
Cc1nn(C(C)C(=O)NNC(=S)Nc2ccc(F)cc2)c(C)c1[N+](=O)[O-] (stereo not drawn)	0.9	0.4	7.8	1.5	55.0*	1.0
O=C(Nc1ccccc1C(=O)Nc1ccc2c(c1)OCO2)c1ccco1	0.5	0	50.6*	10.4	97.3*	-2.9
COC(=O)[C@H](CCSC)NC(=O)Nc1ccc(OC)c(Cl)c1	0.6	1.2	41.7	-6.5	-16.6	-3.5
Cc1cnn(C(=S)NCC2CCCO2)c1 (stereo not drawn)	0.4	1	55.7*	-5.9	0.4	7.1
CCOc1ccc2[nH]c(=O)c(CN(CCO)C(=O)c3ccc(F)cc3)cc2c1	0.9	0.8	6.2	2.5	23.3	18.1
Cn1c2c(c(=O)n(C)c1=O)C(c1ccc(Br)cc1)Nc1ccccc1O2 (stereo not drawn)	0.4	0.3	55.5*	13.2	65.2*	11.2
c1csc(Cc2nn3c(-c4n[nH]c5c4CCC5)nnc3s2)c1	1	0.8	1.5	0.0	15.0	-2.1
COc1ccccc1N1CCN(S(=O)(=O)c2ccc(Br)s2)CC1	0.7	0.7	28.8	4.5	29.2	3.6
O=S(=O)(c1ccccc1)c1nc(-c2ccccc2Cl)oc1NCCN1CCOCC1	0.6	0.2	36.4	14.9	77.0*	7.9
O=c1c2ccccc2nnn1CSc1nnc(C2COc3ccccc3O2)n1-c1ccccc1 (stereo not drawn)	0.1	0.1	86.7*	20.1	89.7*	0.3
CC(=O)C1=C(C)NC(SCSc2ccccc2)=C(C#N)C1c1cccnc1 (stereo not drawn)	0.2	0.3	82.6*	21.7	65.8*	-15.7
Cc1oc(-c2ccc(Cl)cc2)nc1CN1CCC(C(=O)NCc2cccs2)CC1	1	0.9	1.3	3.6	6.9	-0.8
CCN(CC)c1ccc(-n2c(C)cc(C=O)c2C)cc1	0.2	0.7	82.6*	-0.5	31.4	-8.6
O=C(CSc1nc2ccc(Cl)cc2[nH]1)c1ccc2c(c1)OCO2	0.7	0.3	26.1	11.6	65.9*	-4.1
COc1ccc(Cn2nc(C)n(N(C)c3ncc(C(F)(F)F)cc3Cl)c2=O)cc1	0.5	0.8	53.2*	6.3	15.5	-2.6
CCOc1cc(S(=O)(=O)NCC2OCCc3ccccc32)c(OCC)cc1-n1cnnn1 (stereo not drawn)	0.7	0.5	31.8	6.6	50.8*	4.8
COC(CNC(=O)c1cccc2c1C(=O)N(Cc1cccnc1)C2)OC	0.5	1	50.1*	-14.1	0.8	1.5
COc1cc(C)c(C)cc1S(=O)(=O)N1CCN(Cc2ccc3c(c2)OCO3)CC1	0.4	1	61.9*	20.3	-2.2	0.3
COc1ccc(C2c3c(oc4ccc(Cl)cc4c3=O)C(=O)N2Cc2ccco2)cc1OC (stereo not drawn)	0.9	0.8	5.4	5.3	17.6	2.2
CCCc1nnc(NC(=O)CSc2ncn[nH]2)s1	0.6	0.9	36.0	4.7	5.8	-3.9

From PubChem
